Experimental data reported in PubChem BioAssay (EPA / NIEHS).
Activity calls are given as the source filed them. Rule for the calls: active = hit-call score of the fitted dose curve at least 0.9, where 1 is the maximum; inactive = score below 0.9.

assay: ATG_Sox_CIS: Attagene CIS-FACTORIAL HepG2 Assay for human SRY-box transcription factor (SOX) (AID 2282960); conditions: HepG2 Attagene cis-factorial SOX reporter, mRNA; actives raise or lower the signal
Method in brief: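 Using transiently transfected HepG2 cells, reporter transcription driven by cis elements was assessed 24 h after dosing. Signal was fluorescence of capillary-separated RT-PCR products, with DMSO defining baseline activity.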

Row | SMILES | outcome
1 | COCCOCCOC | inactive
2 | CCCCCCCCCCO | inactive
3 | CCOC(=O)C(C)(C)Oc1ccc(Cl)cc1 | inactive
4 | CCc1c(C(=O)NN2CCCCC2)nn(-c2ccc(Cl)cc2Cl)c1-c1ccc(Br)cc1 | inactive
5 | CNC(=O)[C@H]1O[C@@H](n2cnc3c(NCc4cc(Cl)ccc4OCc4cc(C)no4)ncnc32)[C@H](O)[C@@H]1N | inactive
6 | C[Si]1(C)O[Si](C)(C)O[Si](C)(C)O[Si](C)(C)O1 | inactive
7 | CCCCc1ccc2c(n1)[C@@H](c1ccc(OC)cc1C[C@H](C)C(=O)O)[C@H](C(=O)O)[C@H]2c1ccc2c(c1)OCO2 | inactive
8 | Cc1cc(=O)[nH]c(=S)[nH]1 | inactive
9 | Cc1nc(-c2ccc3c(c2)CCN(CCC2CCC(NC(=O)/C=C/c4ccc(F)cc4)CC2)CC3)no1 (centres undefined) | inactive
10 | Cc1ccc(Cl)cc1 | inactive
11 | NC(=O)Cn1c(=O)cc(CCN2CCN(c3nccc4sccc34)CC2)c2ccc(F)cc21 | inactive
12 | Cc1ccccc1Cl | inactive
13 | Nc1nc(N)c2nc(CNc3ccc(C(=O)N[C@@H](CCC(=O)O)C(=O)O)cc3)cnc2n1 | inactive
14 | CN1CCN(Cc2cc(-c3ccc4[nH]c(=O)oc4c3)co2)[C@@H](c2ccc(F)cc2)C1 | inactive
15 | FC(F)(F)C(F)(F)C(F)(F)C(F)(F)C(F)(F)C(F)(F)CCI | inactive
16 | Cc1nc(C)nc(N2C[C@@H](C)N(c3ccnc([C@@H](C)O)n3)[C@@H](C)C2)n1 | inactive
17 | NS(=O)(=O)c1cc2c(cc1Cl)NCNS2(=O)=O | inactive
18 | Cc1cc(NC(=O)C(=O)O)cc(C)c1Oc1ccc(O)c2c1CCC2 | inactive
19 | O=C(O)Cc1ccccc1Nc1c(Cl)cccc1Cl | inactive
